Only some compounds are listed: those with a hit (about 2% of all), similar ones and a draw of the others.
GC-A act – GC-A (human) enzyme activation. 370,000 tested, 0.14% active. P16066. activation, % at 10 µM. HEK293 GC-A cells, cGMP TR-FRET, EC30 ANP; 0% at EC30 ANP, 100% saturating ANP; in the data active = activation above about 40%
NPR2 activator – GC-B (human) receptor activation; 370,000 tested, 0.11% active; activation, % at 10 µM; P20594; HEK293-GC-B cells, CNP EC30, cGMP TR-FRET; 0% at EC30 CNP, 100% saturating CNP;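 active = activation at 10 µM reaching about 35% in either raw or pattern-adjusted values, limit read from the data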
FAS TE block – FAS thioesterase (human) inhibition. P49327. recombinant FAS-TE, OMFH fluorogenic substrate, fluorescence endpoint. inhibition, % at 15 µM. 360,000 tested, 0.67% active. AID 602261;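 active = compounds whose normalised, plate-corrected inhibition of enzyme fluorescence in the single-dose primary screen is 50% or more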;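 note: 0% = DMSO with enzyme and 100% = substrate without enzyme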
ADAM10 inh – inhibitors of human ADAM10 | 370,000 tested, 0.62% active | O14672 | recombinant ADAM10, EDANS/DABCYL FRET peptide cleavage, 3 h | inhibition, % at 7 µM;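 active = inhibition above a per-campaign cutoff equal to the mean of compounds falling between control-based bounds plus 3 SD, cut at about 20% in these data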;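 note: 0% = DMSO wells while the 100% control is not disclosed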
ADAM17 inh – inhibits human ADAM17; P78536; recombinant ADAM17, EDANS/DABCYL FRET peptide cleavage; inhibition, % at 6.95 µM; 370,000 tested, 0.83% active; AID 720648;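 active = inhibition above the mean of compounds lying between control limits plus 3 SD, set per campaign, cut at about 8.5% in these data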;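 note: 0% = DMSO-only wells as the low control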
Target sequence (P78536 215-824 limits assumed): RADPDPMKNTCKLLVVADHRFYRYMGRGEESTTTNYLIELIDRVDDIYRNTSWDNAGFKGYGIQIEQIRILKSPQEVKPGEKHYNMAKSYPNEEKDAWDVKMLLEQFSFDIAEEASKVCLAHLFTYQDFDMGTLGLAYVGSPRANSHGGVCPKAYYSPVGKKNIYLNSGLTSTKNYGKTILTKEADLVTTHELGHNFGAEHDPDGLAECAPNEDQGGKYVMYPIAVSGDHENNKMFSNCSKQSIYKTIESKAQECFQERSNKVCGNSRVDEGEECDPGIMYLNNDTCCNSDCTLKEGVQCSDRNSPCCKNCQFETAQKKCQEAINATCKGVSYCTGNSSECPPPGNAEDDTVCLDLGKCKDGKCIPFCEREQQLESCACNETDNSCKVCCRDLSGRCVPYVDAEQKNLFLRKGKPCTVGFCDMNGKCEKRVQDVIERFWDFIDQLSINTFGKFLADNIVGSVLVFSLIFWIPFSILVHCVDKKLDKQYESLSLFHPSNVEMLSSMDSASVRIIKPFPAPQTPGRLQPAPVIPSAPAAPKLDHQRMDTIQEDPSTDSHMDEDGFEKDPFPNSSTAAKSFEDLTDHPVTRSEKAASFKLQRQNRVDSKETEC
ADAM10 counter – inhibits human ADAM10 in ADAM17 exosite counter-screen; inhibition, % at 6.95 µM; 2,900 tested, 47% active; shares compounds with ADAM17 inh; recombinant ADAM10, EDANS/DABCYL FRET peptide cleavage, 3 h;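 active = mean inhibition over the triplicate runs exceeds the activity threshold set in the earlier primary screen, cut at about 20% in these data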;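 note: 0% = DMSO wells and 100% = marimastat wells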
ADAM17 confirm – confirmation of inhibitors of human ADAM17; shares compounds with ADAM17 inh; 2,900 tested, 65% active; recombinant ADAM17, EDANS/DABCYL QFRET peptide cleavage; inhibition, % at 6.95 µM;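 active = mean inhibition across replicates above the hit cutoff set in the primary screen, cut at about 8.5% in these data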;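 note: 0% = DMSO wells and 100% = marimastat wells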
Starred values were filed as active, the others as inactive; · = not tested or not shown.

SMILES | GC-A act | NPR2 activator | FAS TE block | ADAM10 inh | ADAM17 inh | ADAM10 counter | ADAM17 confirm
Cc1ccc(C(=O)C=Cc2ccc3c(c2)OCO3)c(C)c1 | -1.3 | 1.7 | 0.9 | -1.8 | -0.4 | · | ·
CCN(CC)C(=O)CSc1nnc(-c2cccs2)o1 | 1.8 | -0.4 | · | -2.8 | -0.1 | · | ·
Cc1ccc2c(c1)C1CS(=O)(=O)N(Cc3ccccc3)CN1C2 (centres undefined) | 0.0 | -1.4 | · | -5.8 | -2.8 | · | ·
CCOc1ccc(-c2[nH]ncc2-c2ccc(Cl)cc2)c(O)c1 | 8.0 | -4.7 | -52.8 | 15.4 | 9.9* | 12.4 | 11.6*
CCOC(=O)c1cc(-c2ccccc2)nn1CC1CC(c2ccc(OC)cc2)=NO1 (centres undefined) | 2.0 | 1.4 | 24.3 | 9.6 | 2.1 | · | ·
COc1ccc(NS(=O)(=O)c2cc(OC)ccc2NC(=O)c2cc(C)oc2C)cc1 | 1.4 | -5.2 | 12.5 | 15.2 | 8.8* | 2.5 | 6.2
CC(C)C[C@H](NC1(C(=O)NCCc2c[nH]c3ccccc23)CCC1)C(=O)NCCCc1ccccc1 | 1.2 | -10.7 | · | 6.0 | 8.8* | 10.8 | 5.5
COc1cccc(C(=O)N/N=C/c2ccc(OC3CSC3)cc2)c1 | -5.0 | -8.8 | 4.6 | 11.7 | 9.2* | -3.1 | -0.6
C#CCNC(=O)C[C@H]1C[C@@]2(C(=O)OC)C(=C[C@H](C(C)C)O[C@@H]2C2CC2)N(Cc2cccc3ccccc23)C1=O | -16.7 | -10.5 | · | 10.0 | 8.9* | 6.3 | 7.6
COCCCN1C(=O)[C@H](CC(=O)N2CCOCC2)[C@]2(C(=O)OC)CCCCC=C12 | 2.6 | 0.9 | · | -1.9 | -1.3 | · | ·
COc1ccc(C)cc1S(=O)(=O)N(CC(=O)NCc1ccc(Cl)cc1)Cc1ccccc1 | -2.8 | -2.2 | 28.2 | 18.9 | 9.7* | 31.5* | 17.3*
CN(CC(=O)Nc1cc(S(=O)(=O)N2CCCCCC2)ccc1Cl)Cc1ccc2c(c1)OCO2 | 8.2 | 16.5 | 32.3 | 5.0 | 5.7 | · | ·
COCCCNC(=O)Cn1nc(-c2ccccc2OC)ccc1=O | 1.4 | -0.6 | -5.9 | 8.2 | 10.3* | 10.3 | 2.3
COc1ccc(-c2noc(C3CCCN(C(=O)Nc4ccc(Cl)cc4)C3)n2)cc1 (centres undefined) | -4.2 | -1.4 | · | 7.0 | 5.8 | · | ·
O=C(CNC(=S)N(Cc1ccccc1)Cc1ccccc1F)NCc1ccccc1 | 0.3 | -1.4 | 20.3 | 11.5 | 9.1* | 29.7* | 13.3*
CCc1ccc([C@H]2[C@@H]3C(=O)C[C@@H]4C(=O)N(C)C(=O)[C@@H]4[C@@H]3CN2S(=O)(=O)c2ccc(C)cc2)cc1 | -1.8 | -3.4 | 9.7 | 11.7 | 2.8 | · | ·
COC(=O)C[C@@H]1CC[C@@H]2[C@@H](COc3ccc(NC(C)=O)cc3C(=O)N2C)O1 | 3.0 | 3.3 | · | 2.5 | -0.9 | · | ·
C=CCN1C(=O)[C@@H](CC(=O)NCc2ccc(OC)c(OC)c2)[C@]2(C(=O)OCC)CCCCC/C=C/12 | -0.5 | -2.6 | · | -2.1 | -2.7 | · | ·
O=C(OCc1cn(Cc2ccccc2)nn1)N1CCOCC1 | -1.3 | -0.3 | · | 1.5 | -0.6 | · | ·
C=C(C)c1cccc(C(C)(C)NC(=O)N2CCCC2)c1 | -2.1 | 8.3 | -4.0 | -3.2 | 9.1* | 1.2 | 0.7
COc1ccc(N=C2SC(CC(=O)Nc3ccc(F)cc3)C(=O)N2Cc2ccco2)cc1 (centres undefined) | -3.7 | -5.9 | 32.5 | 14.6 | 12.2* | 17.9 | 12.8*
CCOC(=O)[C@]12CCC=C1N(Cc1cccc3ccccc13)C(=O)[C@H](CC(=O)NCc1cccs1)C2 | -7.5 | 4.6 | 14.8 | 12.8 | 11.3* | 20.4* | 11.7*
Oc1c(C(c2ccccn2)N2CCCCC2)cc(Cl)c2cccnc12 (centres undefined) | -1.9 | 3.8 | 6.7 | 10.1 | 25.5* | 9.3 | 26.8*
Fc1cccc(F)c1/C=N/NC(=S)Nc1cccnc1 | -2.6 | -3.6 | 4.1 | 2.6 | 0.1 | · | ·
O=C(Nc1cc(Sc2nc3ccccc3s2)cc([N+](=O)[O-])c1)c1ccccc1 | 4.4 | -2.4 | 17.4 | 7.6 | 4.5 | · | ·
SMILES | GC-A act | NPR2 activator | FAS TE block | ADAM10 inh | ADAM17 inh | ADAM10 counter | ADAM17 confirm
C/C=C/C(=O)N1CCc2cc(S(=O)(=O)N(C)Cc3ccco3)ccc21 | -4.9 | 1.8 | · | 8.2 | -0.8 | · | ·
CN(C)C=Nc1ncc2c3ccccc3n(CCN(C)C)c2c1C#N | 7.6 | 6.5 | -9.1 | -147.2 | -46.2 | · | ·
CC1(C)Cc2c(C#N)c(SCC(=O)c3ccccc3)nc(N3CCOCC3)c2CO1 | 10.7 | 16.3 | 17.8 | 1.3 | 0.0 | · | ·
O=C(NCC1CC1(Cl)Cl)Nc1ccc(Cl)c(Cl)c1 (centres undefined) | 7.1 | 6.1 | 33.9 | 14.1 | 9.5* | 32.3* | 14.7*
CCOC(=O)C1CN(S(=O)(=O)c2ccc(C)cc2)c2cc(S(=O)(=O)CC)ccc2O1 (centres undefined) | 6.2 | -1.6 | 7.8 | -2.4 | -1.0 | · | ·
Cc1onc(-c2ccccc2Cl)c1C(=O)Nc1cccc2cccnc12 | -3.5 | -7.3 | 37.2 | 14.8 | 11.8* | 20.1* | 18.0*
O=C(OCCOc1ccccc1)c1cc(S(=O)(=O)N2CCOCC2)ccc1Cl | -1.6 | 5.1 | 26.7 | -0.9 | -0.6 | · | ·
CCN(CC)c1ccc(NC(=O)c2cc3c(C)nn(-c4ccccc4)c3s2)cc1 | -3.0 | -15.4 | · | 18.7 | 12.7* | 5.9 | 10.3*
O=C(OCCOc1cccc(Cl)c1)c1cc(S(=O)(=O)N2CCOCC2)ccc1F | 4.2 | 9.2 | 22.8 | 6.2 | 10.3* | 11.6 | 6.5
O=S(=O)(c1ccc(F)cc1)N(CCO)CC(O)Cn1c2ccccc2c2ccccc21 (centres undefined) | -12.0 | -13.6 | 8.3 | 14.9 | 9.0* | 7.0 | 6.4
Cn1cc([N+](=O)[O-])c(C(=O)NNC(=O)c2ccc([N+](=O)[O-])cc2)n1 | -1.4 | 5.8 | 7.8 | 5.1 | 8.8* | 7.7 | 8.6
Cc1ccc(S(=O)(=O)N2CCN(C(=O)COC(=O)COc3ccc(Br)cc3)CC2)c(C)c1 | 1.0 | -7.6 | -2.9 | -2.5 | 1.7 | · | ·
CC(C)N1CCC1(C)C(=O)Nc1ccccc1OC(F)F (centres undefined) | 2.6 | 1.9 | -2.9 | 8.8 | 9.9* | -6.5 | 2.8
CC(C)(C(=O)N1CCC1(C)C(=O)Nc1ccccc1Br)c1ccccc1 (centres undefined) | -4.6 | -13.8 | 7.7 | 10.5 | 10.7* | -2.5 | 0.5
COC(=O)c1cccc(NC(=O)c2ccc(S(=O)(=O)N(C)c3ccccc3OC)cc2)c1 | 0.1 | 1.7 | 24.9 | 11.8 | 3.4 | · | ·
O=C(CN1CCN(c2nc(-c3ccccc3)cs2)CC1)Nc1ccc(F)cc1F | -2.6 | -4.0 | · | 12.6 | 4.6 | · | ·
